PubChem BioAssay (NCI)
“And” between values parts separate entries of the source, which are not always exact repeats. Identical values can stand only once. The panel holds about 83,000 compounds, 20% with a hit somewhere; the sample as a whole holds those more often.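 Growth was measured after 48 h exposure to one concentration of compound in 96-well plates. Values under 10 count as active.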 The source made the active and inactive calls.

Assays:
Assay in all cases: NCI-60 one-dose screen, 48 h (100 = growth as untreated, 0 = no growth, -100 = all killed)
HCT-15 colon = test system: HCT-15 colon
HT29 colon = test system: HT29 colon
SNB-75 CNS = test system: SNB-75 CNS
SNB-19 CNS = test system: SNB-19 CNS
U251 CNS = test system: U251 CNS
PC-3 prostate = test system: PC-3 prostate
SK-MEL-5 melanoma = test system: SK-MEL-5 melanoma
UACC-62 melanoma = test system: UACC-62 melanoma
LOX IMVI melanoma = test system: LOX IMVI melanoma
SK-MEL-28 melanoma = test system: SK-MEL-28 melanoma
SK-MEL-2 melanoma = test system: SK-MEL-2 melanoma
EKVX NSCLC = test system: EKVX NSCLC
SN12C renal = test system: SN12C renal
UO-31 renal = test system: UO-31 renal
TK-10 renal = test system: TK-10 renal
ACHN renal = test system: ACHN renal
CAKI-1 renal = test system: CAKI-1 renal
A498 renal = test system: A498 renal
CCRF-CEM leukemia = test system: CCRF-CEM leukemia
MOLT-4 leukemia = settings: 10 µM unless noted

Measured: growth

Clc1ccc(Nc2nnc(-c3c[nH]c4ccccc34)o2)cc1
active: MOLT-4 leukemia 9.41%
inactive: HCT-15 colon; 10 µM unless noted 40.4% | HT29 colon; 10 µM unless noted 88.6% | SNB-75 CNS; 10 µM unless noted 59.5% | SNB-19 CNS; 10 µM unless noted 85.5% | U251 CNS; 10 µM unless noted 76.4% | PC-3 prostate; 10 µM unless noted 60.7% | SK-MEL-5 melanoma; 10 µM unless noted 87.6% | UACC-62 melanoma; 10 µM unless noted 65.4% | LOX IMVI melanoma; 10 µM unless noted 58.1% | SK-MEL-28 melanoma; 10 µM unless noted 91.1% | SK-MEL-2 melanoma; 10 µM unless noted 95.8% | EKVX NSCLC; 10 µM unless noted 55.3% | SN12C renal; 10 µM unless noted 53.6% | UO-31 renal; 10 µM unless noted 49.7% | TK-10 renal; 10 µM unless noted 121% | ACHN renal; 10 µM unless noted 74.4% | CAKI-1 renal; 10 µM unless noted 50.8% | A498 renal; 10 µM unless noted 120% | CCRF-CEM leukemia; 10 µM unless noted 10.9%

CC/C(=C(/c1ccc(O)cc1)c1ccc(OCCN(C)C(=O)COCCOCCNC(=O)c2ccc3c(c2)CN([C@@H]2CCC(=O)NC2=O)C3=O)cc1)c1ccccc1
inactive: HCT-15 colon; 1 µM 105% | HCT-15 colon; 10 µM 106% | HT29 colon; 1 µM 96.6% | HT29 colon; 10 µM 86% | SNB-75 CNS; 1 µM 54.5% | SNB-75 CNS; 10 µM 34.7% | SNB-19 CNS; 1 µM 85.5% | SNB-19 CNS; 10 µM 75.5% | U251 CNS; 1 µM 98.3% | U251 CNS; 10 µM 90.8% | PC-3 prostate; 1 µM 49.6% | PC-3 prostate; 10 µM 39.3% | SK-MEL-5 melanoma; 1 µM 95.2% | SK-MEL-5 melanoma; 10 µM 84.1% | UACC-62 melanoma; 1 µM 93.1% | UACC-62 melanoma; 10 µM 91.6% | LOX IMVI melanoma; 1 µM 98% | LOX IMVI melanoma; 10 µM 97.2% | SK-MEL-28 melanoma; 1 µM 101% | SK-MEL-28 melanoma; 10 µM 97.5% | SK-MEL-2 melanoma; 1 µM 101% | SK-MEL-2 melanoma; 10 µM 93.5% | EKVX NSCLC; 1 µM 99.1% | EKVX NSCLC; 10 µM 93.4% | SN12C renal; 1 µM 96% | SN12C renal; 10 µM 85% | UO-31 renal; 1 µM 87.2% | UO-31 renal; 10 µM 87.7% | TK-10 renal; 1 µM 99.1% | TK-10 renal; 10 µM 91.2% | ACHN renal; 1 µM 104% | ACHN renal; 10 µM 101% | CAKI-1 renal; 1 µM 99.3% | CAKI-1 renal; 10 µM 95.5% | A498 renal; 1 µM 114% | A498 renal; 10 µM 110% | CCRF-CEM leukemia; 10 µM 12.9%
active: CCRF-CEM leukemia; 1 µM 9.04%

CC(=O)Nc1cccc(-n2c(COc3ccc(Br)cc3)nc3ccccc32)c1
inactive: HCT-15 colon; 10 µM unless noted 88.7% and 107% | HT29 colon; 10 µM unless noted 123% and 115% | SNB-75 CNS; 10 µM unless noted 89% and 94.7% | SNB-19 CNS; 10 µM unless noted 96.9% and 98.7% | U251 CNS; 10 µM unless noted 94.9% and 113% | PC-3 prostate; 10 µM unless noted 72.8% and 103% | SK-MEL-5 melanoma; 10 µM unless noted 90.3% and 103% | UACC-62 melanoma; 10 µM unless noted 71.9% and 91.9% | LOX IMVI melanoma; 10 µM unless noted 91.8% and 104% | SK-MEL-28 melanoma; 10 µM unless noted 101% and 106% | SK-MEL-2 melanoma; 10 µM unless noted 95.4% and 112% | EKVX NSCLC; 10 µM unless noted 98.1% and 103% | SN12C renal; 10 µM unless noted 104% and 110% | UO-31 renal; 10 µM unless noted 69.3% and 86.1% | TK-10 renal; 10 µM unless noted 119% and 110% | ACHN renal; 10 µM unless noted 79.6% and 107% | CAKI-1 renal; 10 µM unless noted 72.4% and 101% | A498 renal; 10 µM unless noted 105% and 124% | CCRF-CEM leukemia; 10 µM unless noted 95.9% and 98.5% | MOLT-4 leukemia 84.6% and 101%

CCc1ccccc1-c1nc(CN[C@@H]2C[C@@H]3C[C@H]([C@H]2C)C3(C)C)c(C)o1
active: HCT-15 colon; 10 µM unless noted -71.2% | HT29 colon; 10 µM unless noted -73.8% | SNB-75 CNS; 10 µM unless noted -68.1% | SNB-19 CNS; 10 µM unless noted -81.7% | U251 CNS; 10 µM unless noted -61.9% | PC-3 prostate; 10 µM unless noted -54.3% | SK-MEL-5 melanoma; 10 µM unless noted -94.3% | UACC-62 melanoma; 10 µM unless noted -88.3% | LOX IMVI melanoma; 10 µM unless noted -94.4% | SK-MEL-28 melanoma; 10 µM unless noted -80.3% | SK-MEL-2 melanoma; 10 µM unless noted -83.6% | EKVX NSCLC; 10 µM unless noted -81.8% | SN12C renal; 10 µM unless noted -79.3% | UO-31 renal; 10 µM unless noted -87.8% | TK-10 renal; 10 µM unless noted -88.9% | ACHN renal; 10 µM unless noted -97.9% | CAKI-1 renal; 10 µM unless noted -95% | A498 renal; 10 µM unless noted -90.9% | CCRF-CEM leukemia; 10 µM unless noted 3.82% | MOLT-4 leukemia -28.2%

COc1sc(/C=N/NC(=O)c2[nH]c3ccc(Br)cc3c2-c2ccccc2)cc1Cl
active: HCT-15 colon; 10 µM unless noted -26.2% | HT29 colon; 10 µM unless noted -52.8% | SNB-19 CNS; 10 µM unless noted -46% | U251 CNS; 10 µM unless noted -40.7% | PC-3 prostate; 10 µM unless noted 4.59% | SK-MEL-5 melanoma; 10 µM unless noted -91.1% | UACC-62 melanoma; 10 µM unless noted -30.6% | LOX IMVI melanoma; 10 µM unless noted -91.7% | SK-MEL-28 melanoma; 10 µM unless noted -33.1% | SK-MEL-2 melanoma; 10 µM unless noted -9.93% | EKVX NSCLC; 10 µM unless noted -12.3% | SN12C renal; 10 µM unless noted -26.6% | UO-31 renal; 10 µM unless noted -5.09% | TK-10 renal; 10 µM unless noted 9.67% | ACHN renal; 10 µM unless noted -67.9% | CAKI-1 renal; 10 µM unless noted -46.4% | A498 renal; 10 µM unless noted 9.37% | CCRF-CEM leukemia; 10 µM unless noted 9.12% | MOLT-4 leukemia -3.08%
inactive: SNB-75 CNS; 10 µM unless noted 42%

CC/C(=C(\c1ccc(O)cc1)c1ccc(OCCN(C)C(=O)CCOCCNC(=O)c2ccc3c(c2)CN([C@@H]2CCC(=O)NC2=O)C3=O)cc1)c1ccccc1
inactive: HCT-15 colon; 1 µM 110% | HCT-15 colon; 10 µM 103% | HT29 colon; 1 µM 95% | HT29 colon; 10 µM 89% | SNB-75 CNS; 1 µM 59% | SNB-75 CNS; 10 µM 64.2% | SNB-19 CNS; 1 µM 92.7% | SNB-19 CNS; 10 µM 90.1% | U251 CNS; 1 µM 95.3% | U251 CNS; 10 µM 92.6% | PC-3 prostate; 1 µM 54.2% | PC-3 prostate; 10 µM 52.9% | SK-MEL-5 melanoma; 1 µM 95.4% | SK-MEL-5 melanoma; 10 µM 87.9% | UACC-62 melanoma; 1 µM 95.9% | UACC-62 melanoma; 10 µM 95% | LOX IMVI melanoma; 1 µM 104% | LOX IMVI melanoma; 10 µM 94.4% | SK-MEL-28 melanoma; 1 µM 102% | SK-MEL-28 melanoma; 10 µM 102% | SK-MEL-2 melanoma; 1 µM 103% | SK-MEL-2 melanoma; 10 µM 101% | EKVX NSCLC; 1 µM 100% | EKVX NSCLC; 10 µM 89.1% | SN12C renal; 1 µM 91.3% | SN12C renal; 10 µM 95.7% | TK-10 renal; 1 µM 99% | TK-10 renal; 10 µM 88.5% | ACHN renal; 1 µM 103% | ACHN renal; 10 µM 106%
